The record followed here is PubChem BioAssay AID1347426 (Functional Genomics Laboratory (NCATS/FGL), 2020).

In all, about 31,000 sequences went through this assay and about 1,400 (4.5%) were called active. Shown is part of a subset that was picked to be rich in actives. Values without a mark were called inactive.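 The calls were made as follows: active = median seed-adjusted z-score above 1 or below -1; inactive = the rest.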

The nature of this test: Novel Modifiers of Survival Motor Neuron (SMN) Protein: Gene Identification via Genome-wide siRNA Screen.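 Also: luminescence tracks full-length SMN protein made from the SMN2 reporter.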 The note with it: HEK293T SMN2-luciferase reporter, siRNA knockdown, 72 h; actives lie on both sides. The method, boiled down: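 Each of three siRNAs per gene is reverse-transfected (1 pmol) into reporter HEK293T cells whose luciferase output tracks SMN protein level. After 72 h culture, ONE-Glo luminescence is control-normalized, log10-transformed and MAD-standardized; Common Seed Analysis deprioritizes seed-driven hits.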
As for CGGGUAUUGUGGGACUGAATT against USP39, the median seed-adjusted z-score is 0.821.

CCGCGAAUCCAUGACAAUATT against UGCG: the median seed-adjusted z-score is 0.492.

Take CCAAGUAUCUGGUGGUGAATT against NDUFV1: the median seed-adjusted z-score was -0.653.

GGACUUAACGGUAUCCAAATT against PCDHB10: the median seed-adjusted z-score was -0.09.

In the case of CCAACCACCAGAUCUAUGATT against LBX1, the median seed-adjusted z-score was -0.36.

For the sequence CCAGCACGUUGGAAGACCATT against ZNF808, the median seed-adjusted z-score was 0.138.

Consider GCUACGGCGUGGACAAGAATT against RELB, for which the median seed-adjusted z-score was 1.16 (active).

With ACAUGACCAUGGAAGCUGATT against HIPK4, the median seed-adjusted z-score was 0.

Take CUUCCAAUGUUAAUGGACATT against VHLL: the median seed-adjusted z-score was -0.0852.

On to GAAAUUGAUAAGCAAAGUATT against TRO, for which the median seed-adjusted z-score is 2.04 (active).

Consider CACCAGACAUCAAAAUCAATT against ATF7, for which the median seed-adjusted z-score was 0.903.

On to GGAGAUUCACGAGCUGCGATT against EGFL8, for which the median seed-adjusted z-score is 0.365.

Consider GAGUCAACAAUGGACAUUUTT against KLHL1, for which the median seed-adjusted z-score was 0.067.

With CGUCUAAUGCUGCUCCACATT against AGPAT1, the median seed-adjusted z-score is -1.38 (active).

As to CUAGAGUAUUUUGAUCUAATT against FAT2, the median seed-adjusted z-score was -0.286.

As for CCUCCCAUCUUAUUAUCCATT against ZNF572, the median seed-adjusted z-score was 0.237.

For the sequence GACCCUAAGCAGUAUAAGATT against CHSY3, the median seed-adjusted z-score is -0.113.

As for AGUAUACGCUGCCCUCAUATT against RNASE3, the median seed-adjusted z-score was 0.588.

In the case of GAAUUGUUUUAGCUAACGATT against PGM2, the median seed-adjusted z-score is 0.355.

As for GAGCAGUCGCGAGAAGAUUTT against PPP1R12C, the median seed-adjusted z-score was -0.535.

Consider CGUAGUAUAUUAACAAGUATT against MKKS, for which the median seed-adjusted z-score was 1.03 (active).

For the sequence CCAUCAACAUCGCCCUGAATT against PLOD1, the median seed-adjusted z-score was 0.481.

For GGAUUGAAAACAAACUCUATT against RET, the median seed-adjusted z-score was -0.931.

Regarding CGGUGCUGUUCGUCGUCUATT against GJD3, the median seed-adjusted z-score was -0.251.

Regarding GGCUCAUUGAGACGACUGATT against RCADH5, the median seed-adjusted z-score is -0.158.

In the case of GCAAGAUGAUUUUAUCUCUTT against CDA, the median seed-adjusted z-score was 0.471.

As to CCAUAUCGAAUAAUAAUGATT against SCRT1, the median seed-adjusted z-score was -0.483.

GGACCUGAUUGAUGCCGUCTT against PYCR1: the median seed-adjusted z-score was -0.171.

Regarding GCUCAAAGGUCUCACCUGCTT against SLC35A2, the median seed-adjusted z-score is 1.06 (active).

For the sequence GGUGGUCUCUUUAUAAUGATT against PHAX, the median seed-adjusted z-score is -0.0716.

With GAAUGGUGUGGAUCUCCUATT against ARPC5, the median seed-adjusted z-score was -0.479.

As to GUCUGUAGUUCACCCGUUATT against USP9Y, the median seed-adjusted z-score is 0.012.

Turning to GAUCACGUUUGACAACAAATT against MCOLN1, the median seed-adjusted z-score was -0.522.

For GGUAUACAAGGAAAGGUUATT against EIF4E, the median seed-adjusted z-score is -0.404.

With CAAUCUAUUAAGAAAUGUUTT against RPE, the median seed-adjusted z-score was 0.616.

Consider GAUGCUGGUUGGUUCGAUATT against MFSD4, for which the median seed-adjusted z-score was -1.89 (active).

With AGACAGCUGCGAAUCUGGATT against MEFV, the median seed-adjusted z-score is 0.

In the case of AAGUCGGAAUAGAAUGGAATT against COX7B, the median seed-adjusted z-score is -1.16 (active).

For GCAGGUCAAAUUUCCAUAATT against ZNF175, the median seed-adjusted z-score is -0.0194.

Regarding CUACCUCUCUUGUUUGGAATT against TRIP13, the median seed-adjusted z-score is 1 (active).

Consider GCGGCAAUCUUGGGAGUAATT against TMPRSS11B, for which the median seed-adjusted z-score is -0.545.

On to GCAAGUGGUUUGUCAGUAATT against B3GALT5, for which the median seed-adjusted z-score is 0.144.

For the sequence CAAUGGAUCGGCUUCCUUATT against ADRA2B, the median seed-adjusted z-score is 0.00853.

In the case of GGCGCACGCUUUUCUCUAATT against ACTR1A, the median seed-adjusted z-score is 1.28 (active).

Turning to GAAUAUCGGCAGAGAGAUATT against RNF12, the median seed-adjusted z-score was 0.29.

For the sequence CCAAAAGAAUAUCCGCUAATT against NLK, the median seed-adjusted z-score is 0.256.

For the sequence CCAACUAUCAGUGACCGUATT against CYP17A1, the median seed-adjusted z-score is -1.39 (active).

On to GGACCACGUCAAGACUUGUTT against TRAF2, for which the median seed-adjusted z-score is -0.00463.

On to GCCCAACAAGUGCAUGUUUTT against GLIS1, for which the median seed-adjusted z-score was 0.838.

With CACGAAAACUUACCCAGAATT against DGUOK, the median seed-adjusted z-score is 0.0168.

With GGGUGAAGUCUCUCAAGAATT against LLGL1, the median seed-adjusted z-score was -1.13 (active).

Consider GGACUACAGUAUACAUUGUTT against PCDH24, for which the median seed-adjusted z-score was 0.345.

As for GGAGUUAUCUGGUGACAAUTT against UROS, the median seed-adjusted z-score was -0.248.

Take CUCUUCACGUCUGACCUGATT against HTR6: the median seed-adjusted z-score is -0.463.

As for GCAGAUGACUACAACUUUATT against E2F5, the median seed-adjusted z-score is -0.628.

As for GGUUUUUGCUGGACAAACATT against PPP2R3C, the median seed-adjusted z-score is 0.295.

Turning to GACCUAUGCAGUUCGAAAATT against SFRS1, the median seed-adjusted z-score is -1.66 (active).

With GCCGCAACAUGGAAGUACATT against MAPK8IP3, the median seed-adjusted z-score was 0.734.

Take GCAAGAUAGCUCAACCCAATT against ADAMTS12: the median seed-adjusted z-score is -0.0721.

Consider GUUCAUCCCUUAUUCGACATT against ZNF215, for which the median seed-adjusted z-score was 0.485.

For the sequence ACUCCAACCGUACCCUUUATT against PPT2, the median seed-adjusted z-score is 0.0334.

As to GGUUUGUCCCUUCGCUAUATT against LRRTM3, the median seed-adjusted z-score is -0.0808.

On to GGGAGAACGUGACCAUCUATT against ICAM5, for which the median seed-adjusted z-score was -1 (active).

Consider GGGUGGAGGUGUACUAUGATT against LOXL2, for which the median seed-adjusted z-score is 0.177.

For GGACGGUCGUGAUGGAUAATT against SAFB2, the median seed-adjusted z-score is 0.0394.

Take GGACUCUCAUGAGUGCUGATT against ACP2: the median seed-adjusted z-score is -0.00569.

Consider UGAAAUGGAUGAAAACCUATT against SNAP25, for which the median seed-adjusted z-score is 0.

GCACCUCUACAGGAACUUUTT against TSC2: the median seed-adjusted z-score is 1.11 (active).

GAACUAUGGUGCUACUGGATT against ZNF449: the median seed-adjusted z-score is 0.178.

For the sequence CAGUUGCCUAUAUCCUAUATT against TDRKH, the median seed-adjusted z-score was -0.434.

Consider CCGUGUUCAUUCCUUUUCATT against ZFP41, for which the median seed-adjusted z-score was 0.

For the sequence CAGGCACAGUUGCCGAUUATT against CD247, the median seed-adjusted z-score is -0.522.

Regarding GGGCGAGCAUUUUCGAGAATT against USP7, the median seed-adjusted z-score was 0.105.

For GGCUAACAUUAGAACACUUTT against MED6, the median seed-adjusted z-score is -2.15 (active).

Regarding GUCCGAGUGUGGUUCUGUATT against POU5F1, the median seed-adjusted z-score was 0.0495.

For CAACUGUUAUCAGAACGAUTT against ARFIP2, the median seed-adjusted z-score was 0.748.

Regarding GCCUGGGUCAAAUACAGUATT against KLHL20, the median seed-adjusted z-score was -0.0828.

As for GGAAAGAGAACGAAUCGAATT against PPM1D, the median seed-adjusted z-score was -0.66.

GCUUCAUUGAGUACGAGAATT against PUF60: the median seed-adjusted z-score is 2.26 (active).

Turning to GGUAUUACUUUGCAAUCGATT against CACNA2D1, the median seed-adjusted z-score was -0.541.

As for CAAACAUCUAUGCAGCAAATT against MS4A8B, the median seed-adjusted z-score is 0.207.

In the case of AAACAAUGGUUUGUGCAAATT against UCRC, the median seed-adjusted z-score is -0.93.

As to CCUCUAACGUACCAUCUAATT against OLAH, the median seed-adjusted z-score was -0.44.

On to CCACGUACCCUUCAUCAAATT against KIF11, for which the median seed-adjusted z-score was -0.381.

For the sequence GUCUCUGACGGGUCCAUUATT against BMP1, the median seed-adjusted z-score was -0.298.

Regarding GGACAUUGCUGAUCGCUUUTT against DMC1, the median seed-adjusted z-score is -0.00876.

Regarding CAUCUUCAGUCUGUACAAATT against KIR2DL5B, the median seed-adjusted z-score was 1.72 (active).

For the sequence GAACCAACUCGGAUAUUGUTT against MEF2A, the median seed-adjusted z-score was -0.0658.

For CUCUUUGACGUGUCUCAUATT against AMT, the median seed-adjusted z-score was -0.506.

On to GAGAGUAAAUAUGCGAAUATT against ATP8B1, for which the median seed-adjusted z-score is 0.357.

For GCUUCGUGAGCUUUGAUAATT against BRUNOL5, the median seed-adjusted z-score is 0.333.

As to GGAUUCUAAGUACAGAGAATT against ZNF323, the median seed-adjusted z-score is -0.319.

For the sequence GGCCUACAGCUGGAAGGAATT against CHRM1, the median seed-adjusted z-score was 1.1 (active).

On to GGAGUGCGAUGGACAAUUUTT against LCT, for which the median seed-adjusted z-score was 0.411.

Consider GGACAAAACUCCUCUCUAUTT against MED27, for which the median seed-adjusted z-score is -1.62 (active).

Take GGGCAGAAUUGGAAUGCGATT against CNTNAP4: the median seed-adjusted z-score was -0.414.

Consider CGAUCAACUCCUUAAAGGATT against FLRT2, for which the median seed-adjusted z-score is -0.00573.

With CAACACCGCCCACAACAAATT against TRIM25, the median seed-adjusted z-score is 0.859.

As to GCAAGGCUUUUGACGUAGATT against MAP3K6, the median seed-adjusted z-score is 0.

Turning to GGGAGGUAGUAAUCCUACATT against PPP1R12B, the median seed-adjusted z-score is 0.416.

On to GCCUAUUCCUUCAAGUAUUTT against SUPT6H, for which the median seed-adjusted z-score was -2.54 (active).

On to CAGUUAUGUUCUACGCAGATT against KCND2, for which the median seed-adjusted z-score was -0.245.

For the sequence GCCCAUUGACUAUUACUUUTT against AR, the median seed-adjusted z-score was -0.559.

Regarding CGCCUGGUCUAUGAACUUUTT against SCARF1, the median seed-adjusted z-score is -0.324.

CCUCCGAAUUCUCAACAUATT against CSNK1E: the median seed-adjusted z-score is -0.796.

As for GCGCAUCUAUGAUGACGAUTT against UBA1, the median seed-adjusted z-score is 1.34 (active).

For GGAUCUAUAGUGAUUGUCATT against TFRC, the median seed-adjusted z-score was 0.019.

Take GAAUUUGUAUGAGAGCAUUTT against CYTH3: the median seed-adjusted z-score is 0.196.

CCAUCUCUACCGACGAAGATT against ARHGEF1: the median seed-adjusted z-score was -0.0658.
